Laboratory results from ChEMBL document CHEMBL1961873, “Compounds: GSK PKIS; Assays: Nanosyn kinase panel” (2012).

Assays:
[1] = target: T1, Inhibitor of nuclear factor kappa-B kinase subunit epsilon (Homo sapiens) (UniProt Q14164); conditions: at 1 µM;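 note: reported values are averaged percent inhibition figures against human IKKε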
T1 sequence (whole entry): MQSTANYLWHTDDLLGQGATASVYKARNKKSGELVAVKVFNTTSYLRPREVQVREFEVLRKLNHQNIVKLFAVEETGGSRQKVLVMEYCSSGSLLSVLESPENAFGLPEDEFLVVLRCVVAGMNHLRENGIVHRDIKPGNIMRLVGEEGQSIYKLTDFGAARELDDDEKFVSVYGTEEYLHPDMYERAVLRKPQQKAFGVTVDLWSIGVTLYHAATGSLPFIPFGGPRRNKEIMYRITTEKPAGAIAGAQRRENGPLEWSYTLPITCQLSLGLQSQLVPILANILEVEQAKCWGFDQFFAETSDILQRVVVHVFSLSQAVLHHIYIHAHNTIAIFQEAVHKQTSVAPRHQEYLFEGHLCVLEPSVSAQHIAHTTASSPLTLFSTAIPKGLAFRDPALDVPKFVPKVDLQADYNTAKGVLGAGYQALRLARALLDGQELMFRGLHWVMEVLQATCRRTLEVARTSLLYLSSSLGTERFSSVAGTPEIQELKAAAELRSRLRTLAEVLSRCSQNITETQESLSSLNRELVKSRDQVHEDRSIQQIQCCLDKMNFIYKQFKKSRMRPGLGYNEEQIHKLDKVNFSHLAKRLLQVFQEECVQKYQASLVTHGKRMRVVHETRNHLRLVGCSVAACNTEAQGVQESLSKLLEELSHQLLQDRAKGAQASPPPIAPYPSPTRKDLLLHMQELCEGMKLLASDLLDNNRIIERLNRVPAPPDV

[2] = target: T2, Serine/threonine-protein kinase Nek1 (Homo sapiens) (UniProt Q96PY6); conditions: at 0.1 µM
T2 sequence (whole entry): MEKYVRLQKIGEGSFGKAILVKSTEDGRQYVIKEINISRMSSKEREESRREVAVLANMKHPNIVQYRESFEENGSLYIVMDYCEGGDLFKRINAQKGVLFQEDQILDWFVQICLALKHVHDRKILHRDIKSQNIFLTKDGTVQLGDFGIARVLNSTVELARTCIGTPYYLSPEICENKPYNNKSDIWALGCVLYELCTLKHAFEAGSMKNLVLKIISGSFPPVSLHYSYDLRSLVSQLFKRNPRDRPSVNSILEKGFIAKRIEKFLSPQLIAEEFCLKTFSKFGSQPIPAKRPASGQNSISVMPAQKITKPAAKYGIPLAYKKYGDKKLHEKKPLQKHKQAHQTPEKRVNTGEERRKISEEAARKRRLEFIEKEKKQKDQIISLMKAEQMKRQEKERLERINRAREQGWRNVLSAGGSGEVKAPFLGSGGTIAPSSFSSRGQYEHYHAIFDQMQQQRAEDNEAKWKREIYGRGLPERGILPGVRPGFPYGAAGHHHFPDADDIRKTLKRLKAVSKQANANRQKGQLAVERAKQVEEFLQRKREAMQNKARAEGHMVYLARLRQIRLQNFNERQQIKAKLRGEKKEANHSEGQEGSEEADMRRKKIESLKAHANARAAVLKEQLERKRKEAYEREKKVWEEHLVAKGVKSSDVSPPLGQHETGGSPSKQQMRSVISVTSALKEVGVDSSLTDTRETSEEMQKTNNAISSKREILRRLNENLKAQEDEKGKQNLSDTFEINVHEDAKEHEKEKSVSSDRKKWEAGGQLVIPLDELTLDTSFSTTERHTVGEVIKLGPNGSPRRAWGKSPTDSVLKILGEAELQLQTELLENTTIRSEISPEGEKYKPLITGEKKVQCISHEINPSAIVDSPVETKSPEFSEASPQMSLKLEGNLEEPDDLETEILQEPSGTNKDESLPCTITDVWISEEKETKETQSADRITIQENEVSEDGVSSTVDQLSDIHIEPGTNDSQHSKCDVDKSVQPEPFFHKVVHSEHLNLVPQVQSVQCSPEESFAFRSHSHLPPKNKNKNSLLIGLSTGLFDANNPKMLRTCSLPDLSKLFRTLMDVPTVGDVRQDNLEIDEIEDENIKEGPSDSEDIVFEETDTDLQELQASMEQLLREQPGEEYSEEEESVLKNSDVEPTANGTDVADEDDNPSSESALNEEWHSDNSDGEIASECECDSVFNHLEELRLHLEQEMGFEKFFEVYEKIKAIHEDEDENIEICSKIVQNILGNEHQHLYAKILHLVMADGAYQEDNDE

[3] = target: T2, Serine/threonine-protein kinase Nek1 (Homo sapiens); conditions: at 1 µM
[4] = target: T3, Serine/threonine-protein kinase Nek2 (Homo sapiens) (UniProt P51955); conditions: at 0.1 µM
T3 sequence (whole entry): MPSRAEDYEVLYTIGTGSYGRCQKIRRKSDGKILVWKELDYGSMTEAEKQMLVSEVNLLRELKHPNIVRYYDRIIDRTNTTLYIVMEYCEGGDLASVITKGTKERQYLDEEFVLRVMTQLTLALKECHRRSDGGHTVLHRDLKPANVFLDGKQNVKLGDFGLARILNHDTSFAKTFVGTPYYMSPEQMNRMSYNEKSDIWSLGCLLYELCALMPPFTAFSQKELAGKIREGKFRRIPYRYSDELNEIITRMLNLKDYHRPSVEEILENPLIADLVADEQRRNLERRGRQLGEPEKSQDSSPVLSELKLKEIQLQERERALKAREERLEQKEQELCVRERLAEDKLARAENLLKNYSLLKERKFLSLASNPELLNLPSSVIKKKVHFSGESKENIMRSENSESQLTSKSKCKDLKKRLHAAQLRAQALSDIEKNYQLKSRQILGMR

[5] = target: T3, Serine/threonine-protein kinase Nek2 (Homo sapiens); conditions: at 1 µM
[6] = target: Serine/threonine-protein kinase Nek6 (Homo sapiens) (UniProt Q9HC98); conditions: at 0.1 µM
[7] = target: Serine/threonine-protein kinase Nek6 (Homo sapiens) (UniProt Q9HC98); conditions: at 1 µM
[8] = target: Serine/threonine-protein kinase Nek7 (Homo sapiens) (UniProt Q8TDX7); conditions: at 0.1 µM
[9] = target: Serine/threonine-protein kinase Nek7 (Homo sapiens) (UniProt Q8TDX7); conditions: at 1 µM
[10] = target: T4, Serine/threonine-protein kinase Nek9 (Homo sapiens) (UniProt Q8TD19); conditions: at 0.1 µM
T4 sequence (whole entry): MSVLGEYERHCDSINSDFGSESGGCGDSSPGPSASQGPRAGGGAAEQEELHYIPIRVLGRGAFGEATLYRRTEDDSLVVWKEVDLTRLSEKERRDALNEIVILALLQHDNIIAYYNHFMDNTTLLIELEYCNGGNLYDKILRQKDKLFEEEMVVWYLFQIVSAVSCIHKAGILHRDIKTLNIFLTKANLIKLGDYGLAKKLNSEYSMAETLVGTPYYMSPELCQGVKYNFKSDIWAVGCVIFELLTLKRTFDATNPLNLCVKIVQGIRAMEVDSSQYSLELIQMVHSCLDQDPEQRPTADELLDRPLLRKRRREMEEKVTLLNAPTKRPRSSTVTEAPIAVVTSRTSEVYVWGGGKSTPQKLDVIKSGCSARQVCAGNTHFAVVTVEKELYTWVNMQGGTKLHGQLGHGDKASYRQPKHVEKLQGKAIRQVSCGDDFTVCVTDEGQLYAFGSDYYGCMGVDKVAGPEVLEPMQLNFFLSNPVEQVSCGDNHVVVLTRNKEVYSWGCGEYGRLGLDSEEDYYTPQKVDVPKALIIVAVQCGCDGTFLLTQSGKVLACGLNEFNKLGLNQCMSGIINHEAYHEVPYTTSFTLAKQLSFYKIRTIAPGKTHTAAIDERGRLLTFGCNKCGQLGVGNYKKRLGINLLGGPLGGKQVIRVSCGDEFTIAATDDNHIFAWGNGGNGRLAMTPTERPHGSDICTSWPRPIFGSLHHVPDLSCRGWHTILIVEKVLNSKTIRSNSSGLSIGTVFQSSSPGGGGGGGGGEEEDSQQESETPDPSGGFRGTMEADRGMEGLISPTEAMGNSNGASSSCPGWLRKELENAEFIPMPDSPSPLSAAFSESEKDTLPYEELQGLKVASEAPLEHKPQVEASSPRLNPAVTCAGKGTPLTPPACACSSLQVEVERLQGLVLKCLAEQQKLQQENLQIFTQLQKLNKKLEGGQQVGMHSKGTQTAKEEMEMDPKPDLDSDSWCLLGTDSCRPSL

[11] = target: T4, Serine/threonine-protein kinase Nek9 (Homo sapiens); conditions: at 1 µM
[12] = target: Serine/threonine-protein kinase PLK1 (Homo sapiens) (UniProt P53350); conditions: at 0.1 µM
[13] = target: Serine/threonine-protein kinase PLK1 (Homo sapiens) (UniProt P53350); conditions: at 1 µM
[14] = target: T5, Dual specificity protein kinase TTK (Homo sapiens) (UniProt P33981); conditions: at 0.1 µM
T5 sequence (whole entry): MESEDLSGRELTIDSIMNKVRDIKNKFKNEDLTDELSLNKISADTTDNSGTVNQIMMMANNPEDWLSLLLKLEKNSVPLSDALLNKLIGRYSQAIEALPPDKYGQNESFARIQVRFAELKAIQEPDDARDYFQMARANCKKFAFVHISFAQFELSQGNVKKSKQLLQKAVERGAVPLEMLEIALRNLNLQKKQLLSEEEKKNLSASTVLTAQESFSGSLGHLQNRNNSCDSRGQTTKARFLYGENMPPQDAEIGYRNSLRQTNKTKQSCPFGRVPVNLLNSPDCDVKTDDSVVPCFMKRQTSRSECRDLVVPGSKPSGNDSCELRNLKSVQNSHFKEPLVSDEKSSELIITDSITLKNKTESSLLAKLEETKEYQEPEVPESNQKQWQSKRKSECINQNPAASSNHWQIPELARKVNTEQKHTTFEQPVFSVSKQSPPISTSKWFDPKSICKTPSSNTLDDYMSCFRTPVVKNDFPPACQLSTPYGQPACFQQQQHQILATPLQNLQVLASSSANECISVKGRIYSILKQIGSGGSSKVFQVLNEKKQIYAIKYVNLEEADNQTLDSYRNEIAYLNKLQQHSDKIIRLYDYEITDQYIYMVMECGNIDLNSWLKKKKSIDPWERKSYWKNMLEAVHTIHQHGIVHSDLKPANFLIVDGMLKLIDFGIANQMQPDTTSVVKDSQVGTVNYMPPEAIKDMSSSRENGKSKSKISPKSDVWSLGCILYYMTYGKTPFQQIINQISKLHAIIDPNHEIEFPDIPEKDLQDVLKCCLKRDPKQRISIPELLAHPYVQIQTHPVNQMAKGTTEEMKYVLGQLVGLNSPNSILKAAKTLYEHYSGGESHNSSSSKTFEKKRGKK

[15] = tested on: T6, Receptor-type tyrosine-protein kinase FLT3 (Homo sapiens), P36888 [D835Y]; conditions: at 1 µM
T6 sequence (whole entry): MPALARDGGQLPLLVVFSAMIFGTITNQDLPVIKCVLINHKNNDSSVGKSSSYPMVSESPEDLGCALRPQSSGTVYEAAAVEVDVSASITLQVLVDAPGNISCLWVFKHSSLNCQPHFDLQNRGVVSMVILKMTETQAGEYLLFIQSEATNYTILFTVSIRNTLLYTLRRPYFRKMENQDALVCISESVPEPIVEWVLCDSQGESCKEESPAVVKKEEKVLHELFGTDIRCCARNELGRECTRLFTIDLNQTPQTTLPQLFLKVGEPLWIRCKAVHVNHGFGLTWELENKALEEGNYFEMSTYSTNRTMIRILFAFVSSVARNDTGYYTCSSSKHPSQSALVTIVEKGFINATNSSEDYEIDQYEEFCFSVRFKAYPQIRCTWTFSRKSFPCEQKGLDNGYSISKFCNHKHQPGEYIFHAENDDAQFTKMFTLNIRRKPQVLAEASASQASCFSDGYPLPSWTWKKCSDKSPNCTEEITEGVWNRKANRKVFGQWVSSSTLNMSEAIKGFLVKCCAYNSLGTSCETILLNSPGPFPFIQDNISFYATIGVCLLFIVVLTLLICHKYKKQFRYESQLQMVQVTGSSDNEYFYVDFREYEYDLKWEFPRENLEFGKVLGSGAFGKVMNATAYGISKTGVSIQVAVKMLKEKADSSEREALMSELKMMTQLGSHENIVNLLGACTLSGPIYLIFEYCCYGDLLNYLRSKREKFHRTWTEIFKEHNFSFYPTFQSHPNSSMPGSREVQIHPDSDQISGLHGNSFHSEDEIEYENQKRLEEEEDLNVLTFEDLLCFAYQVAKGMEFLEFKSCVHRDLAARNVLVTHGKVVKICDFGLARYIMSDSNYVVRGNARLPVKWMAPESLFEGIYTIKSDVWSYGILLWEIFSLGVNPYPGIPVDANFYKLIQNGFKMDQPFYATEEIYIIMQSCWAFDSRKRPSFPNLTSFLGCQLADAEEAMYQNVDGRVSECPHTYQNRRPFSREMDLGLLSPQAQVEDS

[16] = target: Vascular endothelial growth factor receptor 3 (Homo sapiens) (UniProt P35916); conditions: at 0.1 µM
[17] = target: Vascular endothelial growth factor receptor 3 (Homo sapiens) (UniProt P35916); conditions: at 1 µM
[18] = target: Macrophage colony-stimulating factor 1 receptor (Homo sapiens) (UniProt P07333); conditions: at 0.1 µM
[19] = target: Macrophage colony-stimulating factor 1 receptor (Homo sapiens) (UniProt P07333); conditions: at 1 µM
[20] = target: Tyrosine-protein kinase Fyn (Homo sapiens) (UniProt P06241); conditions: at 0.1 µM
Chain of Tyrosine-protein kinase Fyn (Homo sapiens) (P06241 2-537 limits assumed): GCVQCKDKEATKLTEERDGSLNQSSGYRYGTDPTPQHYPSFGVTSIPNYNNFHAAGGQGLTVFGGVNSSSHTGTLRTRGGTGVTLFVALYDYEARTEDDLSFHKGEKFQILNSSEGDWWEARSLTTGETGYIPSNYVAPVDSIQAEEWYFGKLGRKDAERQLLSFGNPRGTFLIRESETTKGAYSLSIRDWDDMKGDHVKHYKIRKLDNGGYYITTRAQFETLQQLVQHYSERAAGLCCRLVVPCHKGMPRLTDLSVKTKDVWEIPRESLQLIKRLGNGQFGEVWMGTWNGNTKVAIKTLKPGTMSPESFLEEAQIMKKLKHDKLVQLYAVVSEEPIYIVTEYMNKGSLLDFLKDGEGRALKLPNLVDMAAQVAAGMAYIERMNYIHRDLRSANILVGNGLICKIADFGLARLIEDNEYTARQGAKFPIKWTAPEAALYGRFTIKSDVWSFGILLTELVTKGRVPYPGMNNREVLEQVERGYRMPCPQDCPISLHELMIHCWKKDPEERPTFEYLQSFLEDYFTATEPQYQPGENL

Chain of Macrophage colony-stimulating factor 1 receptor (Homo sapiens) (P07333 whole entry): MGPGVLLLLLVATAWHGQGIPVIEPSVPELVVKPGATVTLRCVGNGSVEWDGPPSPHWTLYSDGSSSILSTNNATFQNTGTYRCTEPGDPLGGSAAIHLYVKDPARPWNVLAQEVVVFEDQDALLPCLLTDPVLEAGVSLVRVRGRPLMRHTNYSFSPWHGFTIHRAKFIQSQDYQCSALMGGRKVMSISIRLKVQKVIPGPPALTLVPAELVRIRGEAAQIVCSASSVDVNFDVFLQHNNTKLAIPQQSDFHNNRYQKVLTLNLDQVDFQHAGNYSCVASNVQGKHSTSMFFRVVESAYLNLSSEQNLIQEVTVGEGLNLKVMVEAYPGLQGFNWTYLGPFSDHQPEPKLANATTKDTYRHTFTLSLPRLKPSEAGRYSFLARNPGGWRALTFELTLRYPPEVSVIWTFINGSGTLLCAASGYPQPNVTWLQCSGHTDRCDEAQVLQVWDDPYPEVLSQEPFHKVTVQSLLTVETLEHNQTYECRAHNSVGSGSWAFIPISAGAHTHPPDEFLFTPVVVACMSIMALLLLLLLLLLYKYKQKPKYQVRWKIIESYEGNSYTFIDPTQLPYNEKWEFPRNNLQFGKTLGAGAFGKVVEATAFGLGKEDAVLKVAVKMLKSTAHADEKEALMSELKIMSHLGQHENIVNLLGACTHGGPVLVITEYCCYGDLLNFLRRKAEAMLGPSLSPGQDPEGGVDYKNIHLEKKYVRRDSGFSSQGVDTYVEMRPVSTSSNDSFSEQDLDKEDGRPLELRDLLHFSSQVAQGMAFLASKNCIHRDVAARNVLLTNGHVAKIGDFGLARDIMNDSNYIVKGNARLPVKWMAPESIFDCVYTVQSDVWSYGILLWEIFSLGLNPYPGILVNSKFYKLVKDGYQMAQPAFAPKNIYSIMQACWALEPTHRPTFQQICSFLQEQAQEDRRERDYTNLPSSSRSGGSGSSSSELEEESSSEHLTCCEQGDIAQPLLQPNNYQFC
Chain of Serine/threonine-protein kinase Nek7 (Homo sapiens) (Q8TDX7 whole entry, looked up): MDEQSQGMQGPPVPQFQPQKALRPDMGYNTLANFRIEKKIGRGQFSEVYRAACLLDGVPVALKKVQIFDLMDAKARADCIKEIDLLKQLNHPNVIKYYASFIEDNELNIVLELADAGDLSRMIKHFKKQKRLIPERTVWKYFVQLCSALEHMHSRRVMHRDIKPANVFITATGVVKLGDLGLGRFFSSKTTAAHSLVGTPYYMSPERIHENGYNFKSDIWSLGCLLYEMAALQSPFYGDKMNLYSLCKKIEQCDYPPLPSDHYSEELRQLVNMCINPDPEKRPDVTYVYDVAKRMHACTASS
Chain of Serine/threonine-protein kinase PLK1 (Homo sapiens) (P53350 whole entry): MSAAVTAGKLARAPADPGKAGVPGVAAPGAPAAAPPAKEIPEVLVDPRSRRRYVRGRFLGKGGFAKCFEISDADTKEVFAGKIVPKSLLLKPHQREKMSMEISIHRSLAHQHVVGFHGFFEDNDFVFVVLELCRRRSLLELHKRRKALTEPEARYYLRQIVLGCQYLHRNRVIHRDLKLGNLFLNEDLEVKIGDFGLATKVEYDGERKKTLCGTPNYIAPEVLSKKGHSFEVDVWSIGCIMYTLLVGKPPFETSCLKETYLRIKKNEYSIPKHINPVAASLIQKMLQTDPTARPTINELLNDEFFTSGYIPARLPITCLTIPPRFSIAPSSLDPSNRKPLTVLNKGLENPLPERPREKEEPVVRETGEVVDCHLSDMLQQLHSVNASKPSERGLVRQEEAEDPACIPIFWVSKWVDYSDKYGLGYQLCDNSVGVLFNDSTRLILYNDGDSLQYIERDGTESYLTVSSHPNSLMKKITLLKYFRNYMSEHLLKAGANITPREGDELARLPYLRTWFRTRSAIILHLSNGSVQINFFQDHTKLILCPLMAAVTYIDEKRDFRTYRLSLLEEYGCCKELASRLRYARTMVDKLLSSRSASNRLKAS
Chain of Serine/threonine-protein kinase Nek6 (Homo sapiens) (Q9HC98 whole entry): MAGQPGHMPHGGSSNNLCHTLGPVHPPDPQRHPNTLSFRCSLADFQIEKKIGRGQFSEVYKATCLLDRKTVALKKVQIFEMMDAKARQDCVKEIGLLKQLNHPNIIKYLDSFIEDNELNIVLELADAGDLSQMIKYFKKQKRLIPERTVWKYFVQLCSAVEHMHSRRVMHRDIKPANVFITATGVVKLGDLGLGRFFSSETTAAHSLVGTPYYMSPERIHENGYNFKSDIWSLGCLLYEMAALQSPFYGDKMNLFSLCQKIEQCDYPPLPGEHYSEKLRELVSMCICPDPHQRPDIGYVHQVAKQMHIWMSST
Chain of Vascular endothelial growth factor receptor 3 (Homo sapiens) (P35916 whole entry): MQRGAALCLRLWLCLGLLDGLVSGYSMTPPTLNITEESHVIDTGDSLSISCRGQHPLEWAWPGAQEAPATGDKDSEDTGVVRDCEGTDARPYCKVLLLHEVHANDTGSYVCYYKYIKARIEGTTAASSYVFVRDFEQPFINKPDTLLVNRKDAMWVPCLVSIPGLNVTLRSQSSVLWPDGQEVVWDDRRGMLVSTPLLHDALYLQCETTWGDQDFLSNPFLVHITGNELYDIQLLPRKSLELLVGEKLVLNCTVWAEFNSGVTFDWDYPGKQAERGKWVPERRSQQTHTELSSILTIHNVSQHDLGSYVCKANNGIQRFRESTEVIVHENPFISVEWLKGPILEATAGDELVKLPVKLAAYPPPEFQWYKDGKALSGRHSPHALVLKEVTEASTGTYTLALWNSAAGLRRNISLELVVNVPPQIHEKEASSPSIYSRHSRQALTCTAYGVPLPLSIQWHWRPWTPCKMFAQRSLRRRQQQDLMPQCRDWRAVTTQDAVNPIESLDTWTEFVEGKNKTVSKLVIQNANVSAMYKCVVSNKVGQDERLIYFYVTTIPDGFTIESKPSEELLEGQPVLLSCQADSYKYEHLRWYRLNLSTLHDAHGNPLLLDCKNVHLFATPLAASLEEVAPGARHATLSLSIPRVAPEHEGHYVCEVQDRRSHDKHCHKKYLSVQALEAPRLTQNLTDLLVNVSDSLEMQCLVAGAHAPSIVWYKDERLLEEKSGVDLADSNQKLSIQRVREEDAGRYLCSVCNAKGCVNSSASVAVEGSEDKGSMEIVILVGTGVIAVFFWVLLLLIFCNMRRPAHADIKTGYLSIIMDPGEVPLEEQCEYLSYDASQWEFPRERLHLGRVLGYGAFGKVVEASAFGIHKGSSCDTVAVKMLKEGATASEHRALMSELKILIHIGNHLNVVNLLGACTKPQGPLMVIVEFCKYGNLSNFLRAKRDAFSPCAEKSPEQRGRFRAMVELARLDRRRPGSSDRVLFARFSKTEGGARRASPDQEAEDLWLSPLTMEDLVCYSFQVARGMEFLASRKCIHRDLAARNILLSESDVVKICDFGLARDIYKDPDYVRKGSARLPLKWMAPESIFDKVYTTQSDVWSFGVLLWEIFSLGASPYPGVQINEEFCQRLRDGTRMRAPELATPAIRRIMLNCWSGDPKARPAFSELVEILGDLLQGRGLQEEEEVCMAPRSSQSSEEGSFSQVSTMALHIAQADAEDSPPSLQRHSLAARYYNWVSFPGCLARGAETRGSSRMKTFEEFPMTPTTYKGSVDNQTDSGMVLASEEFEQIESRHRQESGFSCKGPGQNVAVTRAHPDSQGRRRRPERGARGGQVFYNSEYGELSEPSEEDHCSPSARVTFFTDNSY

`CCn1c(-c2nonc2N)nc2c(C#CC(C)(C)O)nc(O[C@@H](CN)c3ccccc3)cc21` gave an inhibition [1] of 98.9%, an inhibition [2] of 1.61% and an inhibition [3] of 17.2%. It also gave an inhibition [4] of 5.29%, an inhibition [5] of 33.5% and an inhibition [6] of 0.93%. For the same compound, the inhibition [7] was -0.92%, the inhibition [8] was 1.12% and the inhibition [9] was 0.58%. The inhibition [10] was 3.66%, the inhibition [11] was -1.03% and the inhibition [12] was 0.95%. The inhibition [13] was 0.24%, the inhibition [14] was 3.8% and the inhibition [15] was 2.22%. It also gave an inhibition [16] of 58.4%, an inhibition [17] of 93.8% and an inhibition [18] of 0.67%. It also gave an inhibition [19] of 1.9% and an inhibition [20] of 3.24%.
